Source: PubChem
This is a sample that favours compounds with a hit; in the whole collection about 19% have one here.
TDP1 block: TDP1 (human) enzyme inhibition. Q9NUW8. recombinant TDP1, AlphaScreen DNA substrate cleavage. Potency, µM (highest dose often 130 µM), actives largely listed as inhibitors. 350,000 tested, 0.28% active. AID 485290; note: nearly all actives have a fitted effect of over 40% in size
Target sequence (Q9NUW8 whole entry, looked up): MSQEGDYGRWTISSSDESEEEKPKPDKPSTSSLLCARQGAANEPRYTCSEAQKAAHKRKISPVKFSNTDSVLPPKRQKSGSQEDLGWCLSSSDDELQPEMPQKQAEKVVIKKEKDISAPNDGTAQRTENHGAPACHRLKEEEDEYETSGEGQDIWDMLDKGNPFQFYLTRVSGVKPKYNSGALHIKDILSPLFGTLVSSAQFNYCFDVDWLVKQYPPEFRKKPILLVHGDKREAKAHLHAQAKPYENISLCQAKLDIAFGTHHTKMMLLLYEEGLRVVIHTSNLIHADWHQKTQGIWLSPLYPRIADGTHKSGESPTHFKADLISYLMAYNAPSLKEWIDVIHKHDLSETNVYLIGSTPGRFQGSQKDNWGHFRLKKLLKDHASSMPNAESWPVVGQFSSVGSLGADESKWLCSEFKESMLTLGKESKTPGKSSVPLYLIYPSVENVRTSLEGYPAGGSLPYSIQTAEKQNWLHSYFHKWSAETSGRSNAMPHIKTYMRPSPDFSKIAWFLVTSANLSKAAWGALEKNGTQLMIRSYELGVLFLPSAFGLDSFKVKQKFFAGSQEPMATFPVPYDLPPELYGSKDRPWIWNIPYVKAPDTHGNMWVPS
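Steps: enzyme plus compound, 15 min RT; add biotin/phosphotyrosine-FITC oligonucleotide (15 nM final), react 5 min; add donor/acceptor beads (10 ug/ml final), 10 min; read AlphaScreen. Tdp1 at 1 nM final.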
TDP1 cell noCPT: qHTS for Inhibitors of human tyrosyl-DNA phosphodiesterase 1 (TDP1): qHTS in cells in absence of CPT; DT40 Tdp1-/- hTDP1 cells, no CPT, ATP luminescence, 48 h; Potency, µM (top dose mostly 46.2 µM), most hits filed as inhibitors; 420,000 tested, 15% active; note: nearly all actives have a fitted effect of over 55% in size
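Chicken DT40 Tdp1-/- cells complemented with human TDP1, screened without camptothecin (DMSO vehicle only), 400 cells/well. Compounds pin-transferred, cells incubated at 37 °C for at least 48 hr. Growth read as ATP-dependent luminescence (CellTiter-Glo, 30 min at RT).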
TDP1 cell CPT: DT40-hTDP1 cell growth loss with CPT; chicken DT40 Tdp1-/-;hTDP1 cells + 20 nM CPT, ATP luminescence, 48 h; Potency, µM (top dose mostly 46.2 µM), actives largely listed as inhibitors; 420,000 tested, 12% active; AID 686979; note: nearly all actives have a fitted effect of over 55% in size
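Cell growth measured by CellTiter-Glo luminescence after a minimum 48 h, 37 C compound exposure with 20 nM CPT in Tdp1-knockout DT40 cells stably expressing hTDP1, seeded 400/well; qHTS titration format.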
IL-1B inflam inh: inhibitors of inflammasome signaling (IL-1 beta secretion). THP-1 LPS/ATP IL-1B secretion, AlphaLISA, 16 h; active compounds read low. activity change, % at 57.5 µM. 360,000 tested, 4.7% active; in the data active = activity change below about -50%; inconclusive = mostly about -30% to -49%
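Secreted IL-1B measured by AlphaLISA bead assay after 16 h compound exposure of THP-1 cells; compounds (final up to 57.5 uM) added 1 h before LPS (250 ng/mL) and ATP (1.25 mM) stimulation; lower signal means less secretion.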
Giardia killer: Giardia lamblia killing | Giardia lamblia trophozoite viability | activity change, % at 7.66 µM, hits read low | 340,000 tested, 0.15% active | AID 540267; in the data active = activity change below about -80%; inconclusive = between about -30% and that limit;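 note: parasites exposed to compound for two days anaerobically before the ATP read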
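Killing of trophozoites was scored by loss of ATP luminescence after a 48 hrs anaerobic exposure to compounds at 37 deg C, using 100 cells per well.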
ELG1 repair inh: ELG1-dependent DNA repair inhibition. 330,000 tested, 2.3% active. HEK293T ELG1-luciferase reporter, luminescence, 16 h; DNA damage induced by 5-fluorouridine. Potency, µM (highest dose often 46.1 µM), most hits filed as inhibitors. AID 504467; note: nearly all actives have a fitted effect of over 55% in size
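Step one: seed 2,000 cells per well. Step two: pin-transfer compound or DMSO alongside 5-fluorouridine. Step three: incubate 16 hr, 37 °C, 5% CO2. Step four: add ONE-Glo, wait 30 min, read luminescence.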
Numbers stand for hits; [ ] = remark or other dose. Unless noted, calls come from the whole dose curve; as a rule, active = well fitted curve in the direction sought with a large enough effect; inconclusive = small, poorly fitted or top-dose-only effect, or another doubt; inactive = no such curve, though single readings can be large; an effect the other way counts as inactive or inconclusive.

What do the screens show for `Cn1c(=O)c2c(nc(SCC(=O)c3cccs3)n2Cc2ccc(F)cc2)n(C)c1=O`?
TDP1 block: inactive; TDP1 cell noCPT: 11.6µM; TDP1 cell CPT: 20.6µM; IL-1B inflam inh: inactive; Giardia killer: inactive; ELG1 repair inh: inconclusive

How did CCOc1ccc(N(CC(=O)NC2CCCCC2)C(=O)CSc2nnc(COc3ccccc3)o2)cc1 do in these assays?
TDP1 block: inactive; TDP1 cell noCPT: inconclusive; TDP1 cell CPT: inconclusive; IL-1B inflam inh: inconclusive; Giardia killer: inactive; ELG1 repair inh: 18µM

How did CS(=O)(=O)c1ccc2nc(NC(=O)c3cccs3)sc2c1 do in these assays?
TDP1 block: inactive; TDP1 cell noCPT: inconclusive; TDP1 cell CPT: 11.6µM; IL-1B inflam inh: inactive; Giardia killer: inconclusive; ELG1 repair inh: inconclusive

What do the screens show for `O=[N+]([O-])c1ccc(/C=N/n2cnc3ccccc32)s1`?
TDP1 block: inactive; TDP1 cell noCPT: 3.7µM; TDP1 cell CPT: 3.7µM; IL-1B inflam inh: -74; Giardia killer: inconclusive; ELG1 repair inh: inconclusive

Results for Cn1c(-c2ccc([N+](=O)[O-])cc2)nc2ccccc21 ?
TDP1 block: inactive; TDP1 cell noCPT: inactive; TDP1 cell CPT: inactive; IL-1B inflam inh: inactive; Giardia killer: inactive; ELG1 repair inh: inconclusive

Results for O=C(CSc1nnc(-c2ccc(C(F)(F)F)cn2)s1)c1ccccc1 ?
TDP1 block: inactive; TDP1 cell noCPT: inactive; TDP1 cell CPT: inactive; IL-1B inflam inh: inactive; Giardia killer: inactive; ELG1 repair inh: inactive

How did O=C1CCCN1c1ccc(N2CCCC2=O)cc1 do in these assays?
TDP1 cell noCPT: inactive; TDP1 cell CPT: inactive; IL-1B inflam inh: inactive; Giardia killer: inactive; ELG1 repair inh: inactive

What do the screens show for `Cc1cc(C)c(C(=O)C(C)OC(=O)Cc2n[nH]c(=O)c3ccccc23)cc1C` (stereo not given)?
TDP1 block: inactive; TDP1 cell noCPT: inconclusive; TDP1 cell CPT: inactive; IL-1B inflam inh: inactive; Giardia killer: inactive; ELG1 repair inh: inactive

What do the screens show for `CC(C)c1ccc(OCC(=O)N2CCN(C(=O)c3ccco3)CC2)cc1`?
TDP1 block: inactive; TDP1 cell noCPT: inactive; TDP1 cell CPT: inactive; IL-1B inflam inh: inactive; Giardia killer: inactive; ELG1 repair inh: inconclusive

Results for CCOC(=O)/C(C#N)=C/c1c(N2CCCCCC2)nc2ccccn2c1=O ?
TDP1 cell noCPT: 21µM; TDP1 cell CPT: inconclusive; IL-1B inflam inh: inactive; Giardia killer: inconclusive; ELG1 repair inh: inactive

How did Cc1ccc(NC(=O)COc2ccccc2)cc1S(=O)(=O)N1CCCCC1 do in these assays?
TDP1 cell noCPT: inconclusive; TDP1 cell CPT: inactive; IL-1B inflam inh: inactive

Results for CCOc1ccc(/C=C2\SC(N3CCc4ccccc4C3)=NC2=O)cc1 ?
TDP1 block: inactive; TDP1 cell noCPT: 20.6µM; TDP1 cell CPT: 29.1µM; IL-1B inflam inh: -54.5; Giardia killer: inactive; ELG1 repair inh: inactive

How did O=C(Nc1ccccc1)c1ccc(N2CCN(c3ccccc3)CC2)c(S(=O)(=O)N2CCOCC2)c1 do in these assays?
TDP1 block: inactive; TDP1 cell noCPT: inactive; TDP1 cell CPT: inactive; IL-1B inflam inh: inactive; Giardia killer: inactive; ELG1 repair inh: inconclusive

Results for O=C(NCC(c1cccnc1)N1CCc2ccccc21)c1cccc(F)c1 (stereo not given) ?
TDP1 block: inactive; TDP1 cell noCPT: 20.6µM; TDP1 cell CPT: 14.6µM

What do the screens show for `CCOC(=O)c1ccc(NC(=O)COC)cc1`?
TDP1 block: inactive; TDP1 cell noCPT: inactive; TDP1 cell CPT: inactive; IL-1B inflam inh: inactive; Giardia killer: inactive; ELG1 repair inh: inconclusive

What do the screens show for `O=C(Nc1ccccc1)C1=C[C@@H](c2coc3ccccc3c2=O)C[C@@H](OCc2ccc(CO)cc2)O1`?
TDP1 block: inactive; TDP1 cell noCPT: 15µM; TDP1 cell CPT: inconclusive; IL-1B inflam inh: inactive; Giardia killer: inactive; ELG1 repair inh: inconclusive

How did COc1cc(NC(=O)Nc2nc(C(N)C(C)C)cs2)cc(OC)c1OC (stereo not given) do in these assays?
TDP1 cell noCPT: inconclusive; TDP1 cell CPT: inconclusive; IL-1B inflam inh: inactive

What do the screens show for `Cc1cc(C)c(C#N)c(SCCS(=O)(=O)c2ccc(Cl)cc2)n1`?
TDP1 block: inactive; TDP1 cell noCPT: inconclusive; TDP1 cell CPT: inconclusive; IL-1B inflam inh: -76; Giardia killer: inactive; ELG1 repair inh: inactive

How did O=C(c1ccc2c(c1)CCN2S(=O)(=O)c1ccc(Cl)cc1)N1CCN(c2ccccc2)CC1 do in these assays?
TDP1 block: inactive; TDP1 cell noCPT: 21µM; TDP1 cell CPT: 12µM

Results for CCCC1CCC(c2ccc(C(=O)NN)cc2)CC1 (stereo not given) ?
TDP1 block: inactive; TDP1 cell noCPT: 29µM; TDP1 cell CPT: 29µM; IL-1B inflam inh: inactive; Giardia killer: inactive; ELG1 repair inh: inconclusive

What do the screens show for `Cc1nc2cccnc2n1-c1cccc(C(=O)NCc2cccc(Cl)c2)c1`?
TDP1 block: inactive; TDP1 cell noCPT: 18µM; TDP1 cell CPT: 21µM

Results for Cc1cc(C)n(-c2cc(N3CCN(C(=O)c4ccc(C(C)(C)C)cc4)CC3)ccc2[N+](=O)[O-])n1 ?
TDP1 block: inactive; TDP1 cell noCPT: inconclusive; TDP1 cell CPT: inconclusive; IL-1B inflam inh: inactive; Giardia killer: inactive; ELG1 repair inh: inconclusive

What do the screens show for `CC(C)N1CCN(C(=O)c2cnn(-c3nccc(-c4ccc5c(c4)OCO5)n3)c2-c2ccco2)CC1`?
TDP1 cell noCPT: inconclusive; TDP1 cell CPT: inactive[9.04 µM]

How did O=C(NCCCN1CCOCC1)c1ccc2c(=O)n(Cc3ccccc3)c(=S)[nH]c2c1 do in these assays?
TDP1 block: inactive; TDP1 cell noCPT: inconclusive; TDP1 cell CPT: inactive; IL-1B inflam inh: -73; Giardia killer: inactive; ELG1 repair inh: inactive

Results for O=C1CC(c2cccs2)Cc2nc(NCC3CCCO3)ncc21 (stereo not given) ?
TDP1 block: inactive; TDP1 cell noCPT: inactive; TDP1 cell CPT: inactive; IL-1B inflam inh: inactive; Giardia killer: inactive; ELG1 repair inh: inactive

Results for CCOc1ccc(NC(=O)C2CC(=O)N(c3ccc4c(c3)OCCO4)C2)cc1OCC (stereo not given) ?
TDP1 cell noCPT: inactive; TDP1 cell CPT: inactive; IL-1B inflam inh: inactive; Giardia killer: inactive; ELG1 repair inh: inactive

How did CSCC[C@H](N)C(=O)N[C@@H](C)C(=O)NCC(=O)N[C@@H](CCCN=C(N)N)C(=O)N[C@@H](CO)C(=O)NCC(=O)N[C@@H](CC(=O)O)C(=O)N[C@@H](CO)C(=O)N[C@@H](CC(=O)O)C(=O)N[C@@H](CCC(=O)O)C(=O)N[C@@H](CC(=O)O)C(=O)N[C@@H](CC(C)C)C(=O)N[C@@H](CC(C)C)C(=O)N[C@@H](CCCCN)C(=O)N[C@@H](C)C(=O)N[C@H](C(=O)O)C(C)C do in these assays?
TDP1 block: inactive

How did COc1cccc(/C=C(/C(=O)OCC(=O)NC2CCCC(C)C2C)c2ccccc2)c1 (stereo not given) do in these assays?
TDP1 block: inactive; TDP1 cell noCPT: 21µM; TDP1 cell CPT: inconclusive; IL-1B inflam inh: -65; Giardia killer: inactive; ELG1 repair inh: inconclusive

What do the screens show for `CNC(=O)c1sc(-c2ccccc2)nc1C`?
TDP1 block: inactive; TDP1 cell noCPT: inactive; TDP1 cell CPT: inactive; IL-1B inflam inh: inactive; Giardia killer: inactive; ELG1 repair inh: inconclusive

Results for CN(c1ccccc1)S(=O)(=O)c1ccc(C(=O)Nc2nnc(C3CC3)o2)cc1 ?
TDP1 block: inactive; TDP1 cell noCPT: inactive; TDP1 cell CPT: inactive; IL-1B inflam inh: inactive; Giardia killer: inconclusive; ELG1 repair inh: 10µM
